Holding throughout (details): primary human lung fibroblasts
Read-out in assay [1]: Plasminogen activator inhibitor-1 (PAI1), SERPINE1 (gene 5054)
The experiment in a line: BSK_MyoF_PAI1: BioMAP Diversity Plus: MyoF Assay for Plasminogen activator inhibitor-1 (PAI1) Biomarker Activity (AID 2284256).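 On outcome: PAI-1 read 24 h after compound addition.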 The method in brief:
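Primary human lung fibroblasts treated with chemical for 24 h; PAI-1 levels quantified by ELISA relative to DMSO. Cytotoxicity was assessed in parallel cultures by SRB total-protein staining (0.1% SRB after 10% TCA fixation, 560 nm).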

Read-out in assay [2]: Interleukin-8 (IL8), CXCL8 (gene 3576)
The experiment in a line: BSK_MyoF_IL8: BioMAP Diversity Plus: MyoF Assay for Interleukin-8 (IL8) Biomarker Activity (AID 2284261). The method in brief:
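Human lung fibroblast (MyoF system) cultures dosed for 24 h, then IL-8 measured by ELISA. Response taken relative to DMSO; parallel SRB total-protein staining for cytotoxicity.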

Read-out in another assay: Decorin, DCN (gene 1634)
The experiment in a line: BSK_MyoF_Decorin: BioMAP Diversity Plus: MyoF Assay for Decorin Biomarker Activity (AID 2284265). In outline: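 Human lung fibroblast cultures were dosed for 24 h, and decorin was then measured by ELISA. Parallel cultures were stained with sulforhodamine B for total protein as a cytotoxicity check. Gain of signal was fitted relative to DMSO.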

The nature of assay [3]: BSK_MyoF_SRB: Viability Assessment in the BioMAP Diversity Plus: MyoF Assay (AID 2284267).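 Further: total protein by SRB absorbance in parallel cultures as cytotoxicity measure; cells assessed 24 h after compound addition.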 In outline: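 Lung fibroblast cultures, 24 h post-dose; fix 10% TCA, stain 0.1% SRB, read 560 nm. Signal = total protein as cytotoxicity measure; fitted relative to DMSO negative control.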
Read-out in assay [4]: Matrix Metallopeptidase 1 (MMP1), MMP1 (gene 4312)
The assay is described as follows: BSK_MyoF_MMP1: BioMAP Diversity Plus: MyoF Assay for Matrix Metallopeptidase 1 (MMP1) Biomarker Activity (AID 2284268). In outline: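 Human lung fibroblast primary cells; MMP1 measured by ELISA 24 h after dosing, fitted in the positive direction relative to DMSO. Parallel SRB staining (0.1%, after 10% TCA fixation, 560 nm) assesses overt cytotoxicity.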

Read-out in assay [5]: TIMP metallopeptidase inhibitor 1 (TIMP1), TIMP1 (gene 7076)
The experiment in a line: BSK_MyoF_TIMP1: BioMAP Diversity Plus: MyoF Assay for TIMP metallopeptidase inhibitor 1 (TIMP1) Biomarker Activity (AID 2284269). The method in brief:
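TIMP-1 levels were determined by ELISA in human lung fibroblasts treated for 24 h. DMSO served as negative control and baseline for upward curve fitting.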

The source made the active and inactive calls. How the source made its calls: active means hit-call score of the fitted dose curve at least 0.9, where 1 is the maximum; inactive means score below 0.9.

On to `COP(=S)(OC)Oc1ccc(Sc2ccc(OP(=S)(OC)OC)cc2)cc1`, for which the outcome in assay [1] is “inactive”; with Decorin, DCN (gene 1634) it was “inactive”; in assay [3], “inactive”; in assay [5], “inactive”. Moreover, the AC50 was 20 µM (active) in assay [2] and 7.48 µM (active) in assay [4].
Consider `O=C(OC1CCCCC1)c1ccccc1C(=O)OC1CCCCC1`, for which the AC50 was 20.9 µM (active) in assay [1]; 5.72 µM (active) in assay [2]; 13.3 µM (active) in assay [3]; 5.69 µM (active) in assay [4]; 25.7 µM (active) in assay [5]. Moreover, the outcome with Decorin, DCN (gene 1634) was inactive.
Regarding `COP(=S)(OC)Oc1ccc(S(=O)(=O)N(C)C)cc1`, the outcome in assay [1] is “inactive”; in assay [2], “inactive”; in the assay with Decorin, DCN (gene 1634), “inactive”; in assay [3], “inactive”; in assay [4], “inactive”; in assay [5], “inactive”.
As to `CCCCC(CC)CO[N+](=O)[O-]` (stereo unspecified), the outcome in assay [1] was “inactive”; in assay [2], “inactive”; with Decorin, DCN (gene 1634), “inactive”; in assay [3], “inactive”; in assay [5], “inactive”. Also, the AC50 in assay [4] was 31.6 µM (active).
As for `COP(=S)(OC)Oc1c(Cl)cc(C)cc1Cl`, the outcome was “inactive” in assay [1]; “inactive” in assay [2]; “inactive” with Decorin, DCN (gene 1634); “inactive” in assay [3]; “inactive” in assay [4]; “inactive” in assay [5].
Take `C(=NC1CCCCC1)=NC1CCCCC1`: the concentration at half-maximal activity (AC50) is 7.53 µM (active) in assay [1]; 33.1 µM (active) in assay [2]; 7.2 µM (active) in assay [3]; 4.75 µM (active) in assay [4]; 6.97 µM (active) in assay [5]. Moreover, the outcome with Decorin, DCN (gene 1634) was inactive.
In the case of `COP(=S)(OC)Oc1cc(Cl)c(Cl)cc1Cl`, the outcome is “inactive” in assay [1]; “inactive” with Decorin, DCN (gene 1634); “inactive” in assay [3]; “inactive” in assay [5]. The half-maximal activity concentration (AC50) in assay [2] was 4.59 µM (active); in assay [4], 20 µM (active).
With `O=S(=O)(c1ccc(Cl)cc1)c1ccc(Cl)cc1`, the outcome in assay [1] was “inactive”; in assay [2], “inactive”; with Decorin, DCN (gene 1634), “inactive”; in assay [3] it was “inactive”; in assay [4], “inactive”; in assay [5] it was “inactive”.
For the molecule `Nc1ncc([N+](=O)[O-])s1`, the outcome in assay [1] was “inactive”; in assay [2] it was “inactive”; in the assay with Decorin, DCN (gene 1634) it was “inactive”; in assay [3], “inactive”; in assay [4], “inactive”; in assay [5] it was “inactive”.
`BrCCBr`: the outcome in assay [1] is “inactive”; in assay [2], “inactive”; with Decorin, DCN (gene 1634) it was “inactive”; in assay [3], “inactive”; in assay [4], “inactive”; in assay [5] it was “inactive”.
For `CC(C)CCCCCCOC(=O)c1ccccc1C(=O)OCCCCCCC(C)C`, the outcome in assay [1] was “inactive”; in assay [2], “inactive”; with Decorin, DCN (gene 1634), “inactive”; in assay [3] it was “inactive”; in assay [4], “inactive”; in assay [5], “inactive”.

The AC50 is the concentration giving half of the maximal activity seen.

The values are drawn from PubChem BioAssay (EPA / NIEHS).
